Sampled rows, rich in hits. Any-hit rate of the full collection: about 10%.
G9a block: inhibitors of human histone lysine methyltransferase G9a | G9a H3K9 monomethylation, AlphaScreen, 2 h | Potency, µM (doses to about 102 µM), inactives show at the top dose activity, negative = inhibition, actives largely listed as inhibitors | 8.8% of 350,000 active; note: % is set by controls: 0 for no effect and ±100 for the full control effect; nearly all actives have a fitted effect of over 75% in size
Target sequence (Q96KQ7 913-1193 limits assumed): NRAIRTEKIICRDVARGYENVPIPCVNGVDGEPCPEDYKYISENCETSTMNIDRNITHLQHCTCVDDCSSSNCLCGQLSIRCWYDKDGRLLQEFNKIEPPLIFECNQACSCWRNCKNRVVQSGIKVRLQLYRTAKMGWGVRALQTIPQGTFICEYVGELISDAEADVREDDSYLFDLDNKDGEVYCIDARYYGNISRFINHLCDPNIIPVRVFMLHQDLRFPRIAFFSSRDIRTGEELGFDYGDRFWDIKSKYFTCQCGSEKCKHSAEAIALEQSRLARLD
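G9a (20 nM) was preincubated 15 min with compound, then reacted 2 h at room temperature with 500 nM biotin-H3K9 peptide and 20 µM SAM. Monomethyl-H3K9 detected by AlphaScreen using anti-H3K9me1 antibody.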
GLS inh: blocks human kidney-isoform glutaminase activity; Potency, µM (titrated, usually from 45.5 µM), for the others: at the highest dose activity change, negative = inhibition, most hits filed as inhibitors; GLS enzymatic activity, qHTS titration; 0.21% of 410,000 active; note: % is set by controls: 0 for no effect and ±100 for the full control effect
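hKGA in 45 mM KH2PO4 pH 8.2, 0.02% Tween-20 with pin-transferred compounds; 1 mM L-glutamine (stock) plus glutamate oxidase/HRP/Amplex Red coupling added. Fluorescence read initially and after 30 min at RT.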
HP1b chromo inh: HP1-beta chromodomain-methylated histone interaction inhibition; P83916; Potency, µM (top dose mostly 114 µM), for inactives: top-dose activity change, negative = inhibition, hits mostly inhibitors; 0.56% of 390,000 active; AlphaScreen HP1-beta / biotin-H3K9me3 peptide binding; note: nearly all actives have a fitted effect of over 70% in size
Target sequence (P83916 whole entry, looked up): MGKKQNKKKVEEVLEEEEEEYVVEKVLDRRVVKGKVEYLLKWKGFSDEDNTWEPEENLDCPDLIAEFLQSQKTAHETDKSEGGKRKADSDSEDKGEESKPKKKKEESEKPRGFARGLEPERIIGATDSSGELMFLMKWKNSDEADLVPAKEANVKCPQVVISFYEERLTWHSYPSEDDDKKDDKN
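AlphaScreen: HP1-beta (50 nM) preformed 30 min with biotin-H3(1-18)K9me3 peptide (50 nM) in PBS pH 7.4, 0.01% Tween-20. Compound added for 30 min at RT, then streptavidin donor/nickel chelate acceptor beads (10 ug/mL) for 30 min.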
BAZ2B inh: blocks human BAZ2B; Q9UIF8; AlphaScreen BAZ2B-H3K14Ac peptide displacement; AID 504333; 4.4% of 360,000 active; Potency, µM (top dose mostly 114 µM), inactives show at the highest dose activity change, negative = inhibition, most hits filed as inhibitors; note: % is set by controls: 0 for no effect and ±100 for the full control effect; nearly all actives have a fitted effect of over 60% in size
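BAZ2B 50 nM plus b-H3(5-23)K14Ac 50 nM, PBS pH 7.4/0.01% Tween-20, 30 min RT; compound added (max 110 uM), 30 min RT; streptavidin donor/Ni-chelate acceptor beads 10 ug/mL final, 20 min dark; AlphaScreen read.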
JMJD2A Tudor: JMJD2A Tudor domain (human) inhibition; O75164; AlphaScreen JMJD2A-Tudor / H3K4me3 peptide binding; Potency, µM (series often up to 114 µM), for the others: top-dose activity change, negative = inhibition, most hits filed as inhibitors; 4.4% of 390,000 active; AID 504339; note: % is set by controls: 0 for no effect and ±100 for the full control effect; nearly all actives have a fitted effect of over 50% in size
Active calls of the source: *; ? = inconclusive; · = not tested or not shown; ! = not active in a repeat; [ ] = another dose, or the depositor's remark. Calls come from the whole dose curve; as a rule, active = well fitted curve in the direction sought with a large enough effect; inconclusive = small, poorly fitted or top-dose-only effect, or another doubt; inactive = no such curve, though single readings can be large; an effect the other way counts as inactive or inconclusive. Potency is the fitted concentration of half-maximal effect.

SMILES	G9a block	GLS inh	HP1b chromo inh	BAZ2B inh	JMJD2A Tudor
CCOc1cc(N)c(Cl)cc1C(=O)NCC1CN(Cc2ccc(F)cc2)CCO1 (configuration not stated)	0%[59 µM]	2%	10%	·	50µM*
O=C(CSC1=NS(=O)(=O)c2cc(Cl)ccc2N1)Nc1cccc(F)c1	-9%	1%	33%	10%	-5%
CCn1ccc2cc(S(=O)(=O)N3CCC(C(=O)NCCOC)CC3)ccc21	0%[59 µM]	-2%	27%[57 µM]	-2%	0%
CCc1ccc(Nc2n[n+](-c3ccccc3)c(-c3c(Cl)cccc3Cl)s2)cc1	14µM*	11%	-5%	8.9µM*	16µM*
Cc1ccccc1-c1nc(C#N)c(N2CCCCC2)o1	35µM*	-10%	45µM*	22µM*	?
Cc1cc(N2CCCC2)ccc1NC(=O)CN1C(=O)NC(C)(c2ccccc2)C1=O (configuration not stated)	·	?	-14%[57 µM]	25µM*	?
CCN(CC)CCN(C)C1CCC(c2ccccc2)CC1 (configuration not stated)	8.9µM*	8%	?	56µM*	6.3µM*
C/C(=N/Nc1cc(-c2ccccc2)nc(-c2ccccc2)n1)c1ccc(O)cc1	-17%[59 µM]	13%	6%	-36%	-33%
Cc1cc(Cl)ccc1C(O)c1ncc(-c2ccc(C(F)(F)F)cc2)[nH]1 (configuration not stated)	·	-1%	·	·	·
CC1(C)CC(=O)C(C(C2=C(O)CC(C)(C)CC2=O)c2ccc(O)c([N+](=O)[O-])c2)=C(O)C1	35µM*	-1%	20%	-32%	-8%
O=C(Cn1nc(Cl)nc1Cl)c1ccc([N+](=O)[O-])cc1	6%	1%	24%	-6%	-15%
CCc1ccc(O)c(N=Cc2ccccc2O)c1	?	1%	18%	?	?
O=C(C1CCN(Cc2ccccc2O)CC1)N1CCN(Cc2ccc3c(c2)OCO3)CC1	6.3µM*	22%	?	?	2.8µM*
CC(=O)Nc1ccc(-c2csc(N/N=C(/C)c3ccccc3)n2)cc1	18µM*	9%	-17%	?	?
O=C1ON=C(c2ccc(Cl)cc2)/C1=C/c1ccc(O)cc1	50µM*	?	7%	?	-6%
CCN(C(=O)Cn1nnc2sc3c(c2c1=O)CCC(C(C)(C)C)C3)c1cccc(C)c1 (configuration not stated)	5%[59 µM]	-2%	34%	-14%	-18%
CC(=O)c1ccc(NC(=S)Nc2ccc(N3CCOCC3)cc2)cc1	45µM*	?	-17%	-27%	-6%
O=S(=O)(NCc1ccc(F)cc1)c1ccc2[nH]c3c(c2c1)CCCC3	8.9µM*	7%	-11%	?	?
Nc1ccc(C(=O)Nc2ccc(Nc3ccncc3)cc2)cc1	-8%	15%	14%	11%	-25%
CC(=O)c1ccc(S(=O)(=O)Nc2cccc(-n3cnnn3)c2)cc1	40µM*	-17%	5%	50µM*	?
COc1ccc(S(=O)(=O)NCCSCc2ccco2)cc1OC	12%[12.7 µM]	-3%	8%	56µM*	-34%
CC(C)c1ccc(NC(=O)CN2C=NS(=O)(=O)c3ccccc32)cc1	1%[59 µM]	0%	25%	3%	-19%
CN(C)c1ccc(NC(=O)Nc2nc(C(N)C3CCCCC3)cs2)cc1 (configuration not stated)	·	36%	·	·	·
O=C(O)c1ccc(N2C(=O)/C(=C/c3ccc(-c4ccc([N+](=O)[O-])cc4)o3)C=C2c2ccccc2)cc1	5.6µM*	?	14µM*	11µM*	7.9µM*
O=C(CN1C(=O)CC(c2ccccc2)Sc2ccccc21)Nc1cccc(Cl)c1 (configuration not stated)	-3%[59 µM]	6%	14%	-3%	-12%
CCCC(=O)Nc1nc2c(ncn2[C@@H]2O[C@H]3COP(=O)(O)O[C@@H]3[C@@H]2OC(=O)CCC)c(=O)[nH]1	25%[59 µM]	·	·	·	·
COc1ccc(-c2coc3c(C(=O)Nc4cccnc4)cccc23)c(C)c1	·	0%	·	·	·
COc1ccc(N2CCN(CC(=O)Nc3nc(C)cs3)CC2)cc1	3.5µM*	-12%	40µM*	11µM*	5.6µM*

Assay outcomes from PubChem.
